Only some compounds are listed: those with a hit (about 2% of all), similar ones and a draw of the others.
TDP-43 yeast inh: rescues yeast growth from TDP-43 toxicity. Potency, µM (top dose mostly 46.1 µM), inactives show at the highest dose growth rescue (activation), hits mostly activators. AID 652104. TDP-43 expressing yeast growth rescue, BacTiter-Glo, 24 h. 410,000 tested, 1.8% active; note: % of control where 0% means no effect; nearly all actives have a fitted effect of over 50% in size
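Growth rescue of TDP-43-toxic yeast measured as ATP luminescence (BacTiter-Glo). Cells grown to mid-log in raffinose, induced in galactose at OD600=0.02, exposed to compound 24 hr at 30 deg C.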
FUS suppressor: suppressors of FUS proteinopathy in yeast. S. cerevisiae FUS-expressing, growth rescue, OD600, 24 h. Potency, µM (titrated, usually from 76.6 µM), usual class: activators. 390,000 tested, 0.24% active. AID 1347120;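 note: plate controls were DMSO vehicle for no effect and reference control for full effect; nearly all actives have a fitted effect of over 55% in size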
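Toxicity suppression screen in FUS-yeast. Cells induced with 2% galactose, starting OD 0.005, treated 24hr at 30C with compounds at multiple final concentrations; growth by OD600.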
GRP78 ERSR act: induces the endoplasmic reticulum stress response in human glioma cells | U87-MG GRP78 promoter luciferase reporter, 16 h | Potency, µM, inactives show at the top dose activation, usual class: activators | 420,000 tested, 0.02% active | AID 602332; note: series mostly up to about 76 µM; % of control where 0% means no effect; nearly all actives have a fitted effect of over 35% in size
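ERSR induction read as luciferase luminescence (Bright-Glo, 10 min at room temperature) in stably transfected human U87-MG glioma cells exposed to compounds for 16 h, using GRP78 as sensor.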
aSyn yeast inh: rescues yeast growth from alpha-synuclein toxicity. Yeast expressing alpha-synuclein, growth rescue, BacTiter-Glo, 24 h. Potency, µM (series often up to 46.1 µM), for the others: at the highest dose growth rescue (activation), actives largely listed as activators. 370,000 tested, 0.14% active; note: % of control where 0% means no effect; nearly all actives have a fitted effect of over 65% in size
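Galactose-induced alpha-syn yeast (OD600=0.02, raffinose-pregrown) + pinned cpd, 24 hr, 30 deg C; growth by BacTiter-Glo luminescence. Growth restoration scores as activation.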
Abeta yeast res: restores growth of yeast expressing A-beta42 peptide. AID 1347071. Potency, µM (titrated, usually from 46.1 µM), most hits filed as activators. 410,000 tested, 0.063% active. yeast expressing A-beta42, growth rescue, OD600, 48 h; response scale: 0% DMSO, 100% iron-clioquinol control; note: nearly all actives have a fitted effect of over 55% in size
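Growth rescue measured by 600 nm absorbance after 48 h yeast culture at 30 C with compound. Values normalized between DMSO and an equimolar ferric chloride plus clioquinol control.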
MBNL1-CUG inh: inhibitors of human MBNL1 binding to CUG repeat RNA | Potency, µM (titrated, usually from 57.5 µM), for the others: at the top dose activity change, negative = inhibition, usual class: inhibitors | AID 2675 | TR-FRET MBNL1-His/biotin-(CUG)12 binding, 665/545 ratio | Q9NR56 | 280,000 tested, 0.036% active; active = well fitted inhibition curve with a large enough effect in the signal ratio, with a control signal flat, not every such curve was filed as active; inconclusive = small, poorly fitted or top-dose-only effect, or effect the other way, or a change in a side signal; inactive = no such curve, though single readings can be large or run the other way; the % refers to the signal ratio; note: % is set by controls: 0 for no effect and ±100 for the full control effect
Target sequence (Q9NR56 whole entry, looked up): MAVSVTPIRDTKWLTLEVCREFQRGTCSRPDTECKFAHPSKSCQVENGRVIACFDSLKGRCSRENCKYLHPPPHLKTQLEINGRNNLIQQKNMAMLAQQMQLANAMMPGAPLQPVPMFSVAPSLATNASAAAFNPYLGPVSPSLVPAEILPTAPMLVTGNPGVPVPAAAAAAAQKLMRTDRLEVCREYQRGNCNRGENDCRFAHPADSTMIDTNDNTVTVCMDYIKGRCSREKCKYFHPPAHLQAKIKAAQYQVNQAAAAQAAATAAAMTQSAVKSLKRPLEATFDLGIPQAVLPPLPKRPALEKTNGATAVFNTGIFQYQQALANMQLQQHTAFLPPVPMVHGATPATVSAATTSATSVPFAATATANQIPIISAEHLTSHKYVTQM
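TR-FRET readout: Ex 340 nm, 665/545 nm emission ratio, normalized to buffer-only (basal) and MBNL1-(CUG)12 controls. Complex of MBNL1-His with Biotin-(CUG)12, compounds 92 nM–58 uM, incubated 60 min at room temperature.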
Numbers without * were called inactive; i = inactive; ? = inconclusive; . = no result given; [ ] = remark or other dose. Unless noted, calls come from the whole dose curve; as a rule, active = well fitted curve in the direction sought with a large enough effect; inconclusive = small, poorly fitted or top-dose-only effect, or another doubt; inactive = no such curve, though single readings can be large; an effect the other way counts as inactive or inconclusive. Potency is the fitted concentration of half-maximal effect.

SMILES | TDP-43 yeast inh | FUS suppressor | GRP78 ERSR act | aSyn yeast inh | Abeta yeast res | MBNL1-CUG inh
COc1cccc(C(C)(O)c2nc(-c3csc4ccccc34)cs2)c1 (configuration not stated) | 35µM* | i | -3% | -1% | i | .
COc1cc(=O)n2c(c1C(=O)NC(C)c1ccco1)CCN(C(=O)c1cccc(C)c1C)CC2 (configuration not stated) | . | . | 2% | . | . | .
O=S(=O)(Nc1ccc2nc(-c3ccc(F)cc3)oc2c1)c1ccccc1 | 35µM* | i | . | . | ? | .
Cc1cc[n+](CCC2CCCCC2)cc1 | . | . | -4% | . | . | .
Oc1ccc(Cc2ccccc2Cl)c(O)c1 | 13µM* | i | 3% | 4% | i | .
Cc1ccc(C)c(CN2CCc3nnc(CNC(=O)c4cc(C)oc4C)n3CC2)c1 | . | . | -4% | . | . | .
O=C1CN(C(=O)c2ccc(S(=O)(=O)N3CCCC3)cc2)C(c2ccc(F)cc2)c2cc(Br)ccc2N1 (configuration not stated) | 5% | ? | 0% | . | i | .
Cc1cc2ncn(/N=C/c3ccc([N+](=O)[O-])o3)c2cc1C | 8.9µM* | i | -2% | ? | i | ?
Cc1ccc(C(=O)NCc2ccco2)cc1[N+](=O)[O-] | 8% | i | 18% | 0% | i | ?
Cc1ccc(NC(=O)N2CCCC(c3nc(-c4ccc(F)cc4)no3)C2)cc1 (configuration not stated) | 35µM* | i | 4% | 6% | i | 2%
Cc1nn(-c2ccccc2)c(C)c1CC(=O)NCC1Cc2cc(-c3cncnc3)ccc2O1 (configuration not stated) | . | . | -3% | . | . | .
COc1ccc([C@@H]2CC=C(C(=O)O)[C@H](c3ccc(F)cc3)N2S(=O)(=O)c2ccc(Cl)cc2)cc1 | 14µM* | ? | -2% | -23% | i | .
COc1cc(CNCc2cc3ccc(F)cc3nc2N2CCOCC2)cc(OC)c1OC | . | . | -2% | . | . | .
COC(=O)[C@]12CCCCC=C1N(CCc1ccc(OC)c(OC)c1)C(=O)[C@H](CC(=O)NCc1cccc(C(F)(F)F)c1)C2 | 1% | 4.5µM* | . | 3% | i | .
O=C(OCc1ccccc1)[C@H](Cc1ccccc1)NC(=O)[C@@H]1CC=C[C@@H]2CCN(Cc3ccc(Cl)cc3)C(=O)[C@@H]21 | . | i | . | . | . | .
CCCCn1nc(C(=O)NCC2COc3ccccc3O2)c2ccccc2c1=O (configuration not stated) | ? | ? | 0% | 5% | i | .
Cc1nn2c(-c3ccccc3)nnc2c2ccccc12 | 18µM* | i | -2% | ? | i | -1%
COc1cc(/C(C#N)=C/c2cccc3ccccc23)c([N+](=O)[O-])cc1OC | -2% | i | -5% | 5% | i | 3%
Cc1cccc(Nc2nc(Nc3cccc(C)c3)nc(N3CCOCC3)n2)c1 | 16µM* | i | -2% | . | i | .
COC(=O)c1cc(S(=O)(=O)N2CCN(c3cccc(C)c3)C(C)C2)c[nH]1 (configuration not stated) | -2% | i | -6% | 7% | i | -5%
O=C(CSc1nnc(-c2cccs2)o1)c1cccc([N+](=O)[O-])c1 | . | i | . | . | . | .
O=C(CN1Cc2ccccc2OC(c2ccccc2)C1)NCc1cccnc1 (configuration not stated) | . | . | 0% | . | . | .
CC(Cc1cccs1)NC(=S)Nc1ccccc1 (configuration not stated) | -11%[0.397 µM] | i | 2% | 1% | 11µM* | -7%
COc1ccc(/C=C2\CC3(OC(=O)C4CCCC4)CCCN2C3)cc1 (configuration not stated) | . | i | . | . | . | .
COC(=O)c1ccc2nc(-c3ccc(C)cc3)c(Cc3cccc(Cl)c3)n2c1 | 22µM* | i | . | 4% | i | .
CC1(C(=O)Nc2cccc3ccccc23)CCN1C(=O)Cc1ccc(Cl)cc1Cl (configuration not stated) | 35µM* | ? | 3% | ? | i | .
Cc1ccc(-c2nnc(SCC(=O)Nc3ccc4c(c3)OCCO4)n2-c2ccc(Cl)cc2)cc1 | . | i | . | . | . | .
Cc1ccc2c(C)c(C(=O)N3CCN(c4cnccn4)CC3)oc2c1C | 13µM* | . | 7% | 27% | i | -4%
Fc1ccccc1SCc1nnc(-c2ccccc2Br)o1 | 22µM* | i | -8% | 13% | i | 1%

Screens deposited in PubChem BioAssay by National Center for Advancing Translational Sciences (NCATS).
